About 83,000 compounds went through this panel and 20% of them were active in at least one assay; those are over-represented in the sample as a whole.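 Values shown are percent growth following 48 h exposure of cells in 96-well plates to a single concentration of compound; below 10 was considered active.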 Active and inactive are the calls of the source.
Legend:
Test in all cases: NCI-60 one-dose screen, 48 h (100 = growth as untreated, 0 = no growth, -100 = all killed)
Settings in all cases: 10 µM unless noted
SK-MEL-2 melanoma = test system: SK-MEL-2 melanoma
EKVX NSCLC = test system: EKVX NSCLC
SN12C renal = test system: SN12C renal
UO-31 renal = test system: UO-31 renal
TK-10 renal = test system: TK-10 renal
ACHN renal = test system: ACHN renal
CAKI-1 renal = test system: CAKI-1 renal
A498 renal = test system: A498 renal
CCRF-CEM leukemia = test system: CCRF-CEM leukemia
RPMI-8226 leukemia = test system: RPMI-8226 leukemia
OVCAR-8 ovarian = test system: OVCAR-8 ovarian
OVCAR-5 ovarian = test system: OVCAR-5 ovarian
OVCAR-4 ovarian = test system: OVCAR-4 ovarian
SK-OV-3 ovarian = test system: SK-OV-3 ovarian
IGROV1 ovarian = test system: IGROV1 ovarian
OVCAR-3 ovarian = test system: OVCAR-3 ovarian
HS 578T breast = test system: HS 578T breast
NCI/ADR-RES ovarian = test system: NCI/ADR-RES ovarian
MOLT-4 leukemia = test system: MOLT-4 leukemia
SR leukemia = test system: SR leukemia

Measured: growth

COc1ccc(Oc2nc(Nc3ccc(N4CCOCC4)nc3)ncc2NC(=O)c2cc(OC)cc(OC)c2)cc1
inactive: SK-MEL-2 melanoma 47.6% | EKVX NSCLC 89.3% | SN12C renal 93.7% | UO-31 renal 56.3% | TK-10 renal 83.4% | ACHN renal 75.1% | CAKI-1 renal 67.3% | A498 renal 53.7% | CCRF-CEM leukemia 64.2% | RPMI-8226 leukemia 49% | OVCAR-8 ovarian 77.8% | OVCAR-5 ovarian 105% | OVCAR-4 ovarian 78.2% | SK-OV-3 ovarian 88.6% | IGROV1 ovarian 80% | OVCAR-3 ovarian 82.7% | HS 578T breast 86.8% | NCI/ADR-RES ovarian 76%

C=C1c2c(C)nn(-c3ccc(S(N)(=O)=O)cc3)c2N(C)C23CC1C1(C)c4c(C)nn(-c5ccc(S(N)(=O)=O)cc5)c4N(C)C(C)(CC12)C3 (stereo not given)
inactive: SK-MEL-2 melanoma 44.7% | EKVX NSCLC 29.6% | SN12C renal 32.4% | UO-31 renal 25.5% | TK-10 renal 46.6% | ACHN renal 14.1% | CAKI-1 renal 40.7% | A498 renal 75.3% | CCRF-CEM leukemia 18.7% | OVCAR-8 ovarian 40.1% | OVCAR-5 ovarian 64% | OVCAR-4 ovarian 39.3% | SK-OV-3 ovarian 57.6% | IGROV1 ovarian 49.1% | OVCAR-3 ovarian 41.6% | HS 578T breast 54.3% | NCI/ADR-RES ovarian 79.2%
active: RPMI-8226 leukemia -64%

CCOC(=O)C(=CNc1ccccc1[N+](=O)[O-])C(=O)OCC
inactive: SK-MEL-2 melanoma 101% | EKVX NSCLC 114% | SN12C renal 94.2% | UO-31 renal 78.2% | TK-10 renal 106% | ACHN renal 86% | CAKI-1 renal 98.9% | A498 renal 64.1% | CCRF-CEM leukemia 93.7% | MOLT-4 leukemia 96.1% | RPMI-8226 leukemia 92.6% | OVCAR-8 ovarian 101% | OVCAR-5 ovarian 96.4% | OVCAR-4 ovarian 110% | IGROV1 ovarian 107% | OVCAR-3 ovarian 105% | HS 578T breast 98.6% | NCI/ADR-RES ovarian 101%

CS(=O)(=O)c1ccc(-c2nc3cc(Cl)ccc3n2CC(=O)N/N=C/c2ccc(Cl)cc2)cc1
active: RPMI-8226 leukemia -17.2%
inactive: SK-MEL-2 melanoma 44.3% | EKVX NSCLC 72.1% | SN12C renal 69.3% | UO-31 renal 77.8% | TK-10 renal 81.7% | ACHN renal 61.5% | CAKI-1 renal 71.3% | A498 renal 68.4% | CCRF-CEM leukemia 19.9% | MOLT-4 leukemia 12.6% | OVCAR-8 ovarian 43.6% | OVCAR-5 ovarian 77.4% | OVCAR-4 ovarian 60.1% | IGROV1 ovarian 55.6% | OVCAR-3 ovarian 46.5% | HS 578T breast 19.2% | NCI/ADR-RES ovarian 92.8%

Cn1ccnc1C(=O)/C=C/c1ccc(C(=O)Nc2ccc(S(F)(F)(F)(F)F)cc2)cc1
active: SN12C renal 7.07% | CCRF-CEM leukemia 3.4% | SR leukemia 1.8% | OVCAR-8 ovarian 9.86% | OVCAR-3 ovarian 2.9% | NCI/ADR-RES ovarian 5.47%
inactive: SK-MEL-2 melanoma 62.7% | EKVX NSCLC 26.3% | UO-31 renal 28.5% | TK-10 renal 48.8% | ACHN renal 42.5% | CAKI-1 renal 23.9% | A498 renal 38.4% | OVCAR-5 ovarian 10.2% | OVCAR-4 ovarian 33.5% | SK-OV-3 ovarian 61.2% | IGROV1 ovarian 22.3% | HS 578T breast 23.5%

C[C@@H]1CC[C@@H]2[C@@H]1[C@H](OC(=O)c1ccc3ccccc3c1)[C@]1(C3CCCCC3)C[C@@H](OC(=O)CO)[C@@]2(C)O1
active: UO-31 renal -43.6% | ACHN renal 7.83% | CAKI-1 renal -31% | A498 renal -85% | HS 578T breast -32.1%
inactive: SK-MEL-2 melanoma 69.5% | EKVX NSCLC 62% | SN12C renal 24% | TK-10 renal 79.2% | CCRF-CEM leukemia 48.3% | RPMI-8226 leukemia 31.4% | OVCAR-8 ovarian 18.5% | OVCAR-5 ovarian 89.4% | OVCAR-4 ovarian 55.5% | SK-OV-3 ovarian 75.4% | IGROV1 ovarian 71.1% | OVCAR-3 ovarian 73.6% | NCI/ADR-RES ovarian 14.6%

COc1ccc(/C=C(\C#N)n2nnc3cc(F)c(F)cc32)c(OC)c1OC
inactive: SK-MEL-2 melanoma 79% | EKVX NSCLC 72.8% | SN12C renal 67% | UO-31 renal 52.4% | TK-10 renal 126% | ACHN renal 66.2% | CAKI-1 renal 87.7% | A498 renal 91% | CCRF-CEM leukemia 23.4% | RPMI-8226 leukemia 41.6% | OVCAR-8 ovarian 67.6% | OVCAR-5 ovarian 98% | OVCAR-4 ovarian 60.6% | SK-OV-3 ovarian 88.6% | IGROV1 ovarian 68.8% | OVCAR-3 ovarian 58.2% | HS 578T breast 66.2% | NCI/ADR-RES ovarian 72.7%

Cc1cc(Cl)nc(N(CCCNc2ccnc3cc(Cl)ccc23)Cc2ccccn2)n1
active: RPMI-8226 leukemia 1.09%
inactive: SK-MEL-2 melanoma 64.2% | EKVX NSCLC 64.7% | SN12C renal 52.6% | UO-31 renal 27.2% | TK-10 renal 66.1% | ACHN renal 54.2% | CAKI-1 renal 48.5% | A498 renal 30.4% | CCRF-CEM leukemia 36.1% | OVCAR-8 ovarian 33.8% | OVCAR-5 ovarian 56% | OVCAR-4 ovarian 41.4% | SK-OV-3 ovarian 65% | IGROV1 ovarian 44.1% | OVCAR-3 ovarian 62.8% | HS 578T breast 78.6% | NCI/ADR-RES ovarian 32.2%

C=C(CNCCc1ccc(O)cc1)[C@@H]1CC[C@]2(COC3CCCCO3)CC[C@]3(C)[C@H](CC[C@@H]4[C@@]5(C)CCC(N)C(C)(C)[C@@H]5CC[C@]43C)[C@@H]12 (stereo not given in full)
active: SK-MEL-2 melanoma -82.9% | EKVX NSCLC -74.6% | SN12C renal -85.2% | UO-31 renal -96.8% | TK-10 renal -90.7% | ACHN renal -99% | CAKI-1 renal -91.8% | A498 renal -98.7% | CCRF-CEM leukemia -64.1% | RPMI-8226 leukemia -64.9% | OVCAR-8 ovarian -61.6% | OVCAR-5 ovarian -90.6% | OVCAR-4 ovarian -77.5% | SK-OV-3 ovarian -95.1% | IGROV1 ovarian -82.1% | OVCAR-3 ovarian -87% | HS 578T breast -49.5% | NCI/ADR-RES ovarian -67.1%

C=C1C(=O)O[C@H]2[C@H]1CC/C(Cn1cc(CNCCc3c[nH]c4ccccc34)nn1)=C\CC[C@@]1(C)O[C@@H]21
inactive: SK-MEL-2 melanoma 61.4% | EKVX NSCLC 97.2% | SN12C renal 95% | UO-31 renal 80.7% | TK-10 renal 94.9% | ACHN renal 87.4% | CAKI-1 renal 91.3% | A498 renal 103% | CCRF-CEM leukemia 16.4% | MOLT-4 leukemia 77.6% | RPMI-8226 leukemia 76.5% | OVCAR-8 ovarian 92.5% | OVCAR-5 ovarian 88.8% | SK-OV-3 ovarian 80.9% | IGROV1 ovarian 68.8% | OVCAR-3 ovarian 69.4% | HS 578T breast 92.4% | NCI/ADR-RES ovarian 99.9%

N#Cc1c(Oc2ccc([N+](=O)[O-])cc2)nc2sc3cc(Cl)ccc3n2c1=N
inactive: SK-MEL-2 melanoma 84.5% | EKVX NSCLC 84% | SN12C renal 91% | UO-31 renal 72.5% | TK-10 renal 49.9% | ACHN renal 100% | CAKI-1 renal 111% | A498 renal 100% | CCRF-CEM leukemia 96.5% | SR leukemia 92.2% | RPMI-8226 leukemia 83.6% | OVCAR-8 ovarian 63.4% | OVCAR-5 ovarian 120% | OVCAR-4 ovarian 53.1% | SK-OV-3 ovarian 67.1% | IGROV1 ovarian 77.7% | OVCAR-3 ovarian 107% | HS 578T breast 41.8% | NCI/ADR-RES ovarian 86%

Cn1c(NCCc2ccc(O)c(O)c2)nc2c1c(=O)n(Cc1ccc(Cl)cc1)c(=O)n2C
inactive: SK-MEL-2 melanoma 95% | EKVX NSCLC 84.8% | SN12C renal 82.7% | UO-31 renal 29.8% | TK-10 renal 69.9% | ACHN renal 39.5% | CAKI-1 renal 38.7% | A498 renal 86.2% | CCRF-CEM leukemia 12.8% | RPMI-8226 leukemia 37.9% | OVCAR-8 ovarian 87.6% | OVCAR-5 ovarian 94.9% | OVCAR-4 ovarian 59.8% | SK-OV-3 ovarian 82.3% | IGROV1 ovarian 61.9% | OVCAR-3 ovarian 62.6% | HS 578T breast 77% | NCI/ADR-RES ovarian 88.5%

C=C(C)[C@@H]1CC[C@]2(CN)CC[C@]3(C)[C@H](CC[C@@H]4[C@@]5(C)CCC(N)[C@@](C)(CO)[C@@H]5CC[C@]43C)[C@@H]12 (stereo not given in full)
inactive: EKVX NSCLC 21.3% | UO-31 renal 65.8% | A498 renal 81.4% | OVCAR-5 ovarian 48.5% | IGROV1 ovarian 67% | NCI/ADR-RES ovarian 76.2%
active: SK-MEL-2 melanoma -86.4% | SN12C renal -69.3% | TK-10 renal -86.3% | ACHN renal -77.7% | CAKI-1 renal -15.7% | CCRF-CEM leukemia -44.8% | RPMI-8226 leukemia -51.8% | OVCAR-8 ovarian -72.9% | OVCAR-4 ovarian -4.67% | SK-OV-3 ovarian -80.5% | OVCAR-3 ovarian -75.9% | HS 578T breast -37.1%

O=C1C=CC(=Nc2cc(Br)c(O)c(Br)c2)C=C1
active: CCRF-CEM leukemia 7.46% | RPMI-8226 leukemia -18.9%
inactive: SK-MEL-2 melanoma 65.2% | EKVX NSCLC 90.7% | SN12C renal 78.7% | UO-31 renal 56.3% | TK-10 renal 93.8% | ACHN renal 68.4% | CAKI-1 renal 82.8% | A498 renal 97.2% | OVCAR-8 ovarian 66.7% | OVCAR-5 ovarian 94.7% | OVCAR-4 ovarian 50.1% | SK-OV-3 ovarian 117% | IGROV1 ovarian 72.1% | OVCAR-3 ovarian 32% | HS 578T breast 83.8% | NCI/ADR-RES ovarian 63.9%

Clc1ccc2c(NCCCN3CCN(c4nc(N5CCOCC5)nc5ccccc45)CC3)ccnc2c1
active: SK-MEL-2 melanoma -5.64% | UO-31 renal -85.9% | TK-10 renal -38% | ACHN renal -29.1% | CCRF-CEM leukemia 4.4% | RPMI-8226 leukemia -39.5% | OVCAR-3 ovarian -40.8%
inactive: EKVX NSCLC 26.4% | SN12C renal 45.9% | CAKI-1 renal 15.3% | A498 renal 71.2% | OVCAR-8 ovarian 16.1% | OVCAR-5 ovarian 60.6% | OVCAR-4 ovarian 50.3% | SK-OV-3 ovarian 108% | IGROV1 ovarian 50.4% | HS 578T breast 17.2% | NCI/ADR-RES ovarian 25.1%

CCN(CC)CCCNC(=O)c1ccc(N)cc1O
active: CCRF-CEM leukemia -32.8%
inactive: SK-MEL-2 melanoma 100% | EKVX NSCLC 103% | SN12C renal 101% | UO-31 renal 69.7% | TK-10 renal 106% | ACHN renal 98.3% | CAKI-1 renal 106% | A498 renal 56.2% | SR leukemia 98.3% | RPMI-8226 leukemia 94.7% | OVCAR-8 ovarian 103% | OVCAR-5 ovarian 98.9% | OVCAR-4 ovarian 118% | SK-OV-3 ovarian 105% | IGROV1 ovarian 91.8% | OVCAR-3 ovarian 107% | HS 578T breast 98.4% | NCI/ADR-RES ovarian 96.1%
